This is part of a sample that, as a whole, favours compounds with a hit. Of some 83,000 tested, about 20% had one in any assay.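 A percent growth of 40 corresponds to 60% growth inhibition; 0 means no net growth; -100 means all cells died. Active threshold: below 10.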 Activity calls are given as the source filed them.
Key:
Test in all cases: NCI-60 one-dose screen, 48 h (100 = growth as untreated, 0 = no growth, -100 = all killed)
Conditions in all cases: 10 µM unless noted
SR leukemia = system: SR leukemia
RPMI-8226 leukemia = system: RPMI-8226 leukemia
OVCAR-8 ovarian = system: OVCAR-8 ovarian
OVCAR-5 ovarian = system: OVCAR-5 ovarian
OVCAR-4 ovarian = system: OVCAR-4 ovarian
SK-OV-3 ovarian = system: SK-OV-3 ovarian
IGROV1 ovarian = system: IGROV1 ovarian
OVCAR-3 ovarian = system: OVCAR-3 ovarian
HS 578T breast = system: HS 578T breast
NCI/ADR-RES ovarian = system: NCI/ADR-RES ovarian

Measured: growth

COc1ccc(-n2c(/C=C3\C(=O)Nc4ccccc43)ccc2CO)cc1
inactive: SR leukemia 105% | RPMI-8226 leukemia 94.6% | OVCAR-8 ovarian 102% | OVCAR-5 ovarian 107% | OVCAR-4 ovarian 92.6% | SK-OV-3 ovarian 105% | IGROV1 ovarian 98.5% | OVCAR-3 ovarian 114% | HS 578T breast 106% | NCI/ADR-RES ovarian 102%

COc1cccc(O)c1/C=C(/C)c1ccc2c(OC)cccc2[o+]1
inactive: SR leukemia 87.6% | RPMI-8226 leukemia 109% | OVCAR-8 ovarian 103% | OVCAR-5 ovarian 106% | OVCAR-4 ovarian 103% | SK-OV-3 ovarian 106% | IGROV1 ovarian 97% | OVCAR-3 ovarian 116% | HS 578T breast 110% | NCI/ADR-RES ovarian 100%

CC1(C)[C@@H](O)CC[C@]2(C)[C@H]3CC[C@@H]4[C@H]5[C@H](C(=O)/C=C\c6ccc([N+](=O)[O-])cc6)CC[C@]5(O)CC[C@@]4(C)[C@]3(C)CC[C@@H]12
inactive: RPMI-8226 leukemia 11.7% | OVCAR-8 ovarian 76.8% | OVCAR-5 ovarian 92% | OVCAR-4 ovarian 41.1% | SK-OV-3 ovarian 107% | IGROV1 ovarian 56.6% | OVCAR-3 ovarian 43.2% | HS 578T breast 59.9% | NCI/ADR-RES ovarian 64%
active: SR leukemia 1.04%

COc1cccc(N2CCN(c3ncnc4c3[nH]c3ccc(F)cc34)C[C@H]2C)c1
inactive: SR leukemia 46.4% | RPMI-8226 leukemia 19.2% | OVCAR-8 ovarian 22% | OVCAR-5 ovarian 91.4% | OVCAR-4 ovarian 28% | SK-OV-3 ovarian 68% | IGROV1 ovarian 59.5% | OVCAR-3 ovarian 69.4% | HS 578T breast 72.9% | NCI/ADR-RES ovarian 17%

O=C(CSc1nnc(-c2ccc(Cl)cc2)n1-c1ccccc1)Nc1cccc(Cl)c1
active: OVCAR-4 ovarian -5.99%
inactive: SR leukemia 21.4% | RPMI-8226 leukemia 34.5% | OVCAR-8 ovarian 62.4% | OVCAR-5 ovarian 71.7% | SK-OV-3 ovarian 126% | IGROV1 ovarian 46.7% | OVCAR-3 ovarian 82% | HS 578T breast 54.4% | NCI/ADR-RES ovarian 50.4%

N=c1c2cc(-c3ccccc3)oc2ncn1/N=C/c1ccc(Cl)cc1
inactive: SR leukemia 35.3% | RPMI-8226 leukemia 80.9% | OVCAR-8 ovarian 95.7% | OVCAR-5 ovarian 51.7% | OVCAR-4 ovarian 17.1% | SK-OV-3 ovarian 99.7% | IGROV1 ovarian 53.5% | HS 578T breast 81.7% | NCI/ADR-RES ovarian 49.6%
active: OVCAR-3 ovarian 6.82%

CCc1ccc(SC2c3ccc(N(CC)CC)cc3Oc3nc(N)c(C#N)c(N)c32)cc1 (stereo not drawn)
inactive: SK-OV-3 ovarian 17.8%
active: SR leukemia -0.413% | RPMI-8226 leukemia -29.6% | OVCAR-8 ovarian 5.08% | OVCAR-5 ovarian -84.2% | OVCAR-4 ovarian 7.28% | IGROV1 ovarian -78% | OVCAR-3 ovarian -64.8% | HS 578T breast 9.11% | NCI/ADR-RES ovarian 5.13%

CS(=O)(=O)Nc1cc(-c2ccc3ncc(C#N)c(NCc4ccccc4)c3c2)cnc1Cl
active: SR leukemia -18.9% | RPMI-8226 leukemia -35.3% | OVCAR-8 ovarian 7.32% | OVCAR-5 ovarian 3.75% | OVCAR-4 ovarian -6.69% | SK-OV-3 ovarian -15% | IGROV1 ovarian -17.4% | OVCAR-3 ovarian -5.17% | HS 578T breast -21.2%
inactive: NCI/ADR-RES ovarian 24.5%

C=C(C)[C@@H]1CC[C@]2(COCCCNCCC#N)CC[C@]3(C)[C@H](CC[C@@H]4[C@@]5(C)CC[C@H](OCCCNCCC#N)C(C)(C)[C@@H]5CC[C@]43C)[C@@H]12
inactive: RPMI-8226 leukemia 34% | OVCAR-8 ovarian 66.6% | OVCAR-5 ovarian 83.7% | OVCAR-4 ovarian 23.9% | SK-OV-3 ovarian 97.8% | IGROV1 ovarian 72.1% | OVCAR-3 ovarian 71% | HS 578T breast 72.6% | NCI/ADR-RES ovarian 37.3%
active: SR leukemia -18.4%

O=C(Cn1cc[n+](CC(=O)c2ccc(-c3ccccc3)cc2)c1)Nc1cccc2cccnc12
inactive: SR leukemia 53.9% | RPMI-8226 leukemia 33.5% | OVCAR-8 ovarian 76.6% | OVCAR-5 ovarian 90.6% | OVCAR-4 ovarian 32.9% | SK-OV-3 ovarian 80% | IGROV1 ovarian 27.3% | OVCAR-3 ovarian 50.1% | HS 578T breast 75.8% | NCI/ADR-RES ovarian 97.9%

O=C(CCn1c[n+](CC(=O)c2ccc(-c3ccccc3)cc2)c2ccccc21)Nc1cccc2cccnc12
inactive: OVCAR-8 ovarian 52.5% | OVCAR-5 ovarian 81.9% | OVCAR-4 ovarian 24.8% | SK-OV-3 ovarian 74.9% | IGROV1 ovarian 10.5% | OVCAR-3 ovarian 28.5% | HS 578T breast 62.8% | NCI/ADR-RES ovarian 99.1%
active: SR leukemia 9.22% | RPMI-8226 leukemia 3.25%

Cc1ccc(-c2cc3nc(C(Cl)Cl)nc(-c4ccco4)n3n2)cc1
active: RPMI-8226 leukemia -29.4% | OVCAR-5 ovarian 2.3% | OVCAR-3 ovarian -36.3% | HS 578T breast -2.05% | NCI/ADR-RES ovarian 3.8%
inactive: SR leukemia 82.4% | OVCAR-8 ovarian 18.3% | OVCAR-4 ovarian 36% | SK-OV-3 ovarian 24.2% | IGROV1 ovarian 64.5%

CC(C)(C)n1cc(-c2ccnc(NCCCNS(=O)(=O)c3cccc(F)c3)n2)c(-c2ccc(Cl)c(O)c2)n1
inactive: SR leukemia 94.1% | RPMI-8226 leukemia 76% | OVCAR-8 ovarian 118% | OVCAR-5 ovarian 109% | OVCAR-4 ovarian 101% | SK-OV-3 ovarian 105% | IGROV1 ovarian 103% | OVCAR-3 ovarian 109% | HS 578T breast 101% | NCI/ADR-RES ovarian 101%

C#CCC#CCN1CCC[C@H]1C(=O)NCC(=O)OC
inactive: SR leukemia 118% | RPMI-8226 leukemia 113% | OVCAR-8 ovarian 99.1% | OVCAR-5 ovarian 107% | OVCAR-4 ovarian 97.3% | SK-OV-3 ovarian 101% | IGROV1 ovarian 104% | OVCAR-3 ovarian 114% | HS 578T breast 117% | NCI/ADR-RES ovarian 96%

O=S(=O)(Oc1ccc(-c2nnc(Nc3ccccc3)s2)cc1)C(F)(F)C(F)(F)C(F)(F)C(F)(F)C(F)(F)C(F)(F)F
inactive: SR leukemia 19.5% | RPMI-8226 leukemia 105% | OVCAR-8 ovarian 107% | OVCAR-5 ovarian 93.3% | OVCAR-4 ovarian 107% | SK-OV-3 ovarian 108% | IGROV1 ovarian 107% | OVCAR-3 ovarian 108% | HS 578T breast 98.4% | NCI/ADR-RES ovarian 103%

O=C(Nc1ccc2c(ccn2Cc2ccccn2)c1)c1cnccn1
inactive: SR leukemia 92.7% | RPMI-8226 leukemia 93.7% | OVCAR-8 ovarian 105% | OVCAR-5 ovarian 96.8% | OVCAR-4 ovarian 76% | SK-OV-3 ovarian 109% | IGROV1 ovarian 79.7% | OVCAR-3 ovarian 110% | HS 578T breast 104% | NCI/ADR-RES ovarian 107%

COc1ccc(C(=O)CSc2nc3c(c(Nc4ccc(S(N)(=O)=O)cc4)n2)CCCC3)cc1
inactive: SR leukemia 69.6% | RPMI-8226 leukemia 83.6% | OVCAR-8 ovarian 92.3% | OVCAR-5 ovarian 123% | OVCAR-4 ovarian 87.8% | SK-OV-3 ovarian 120% | IGROV1 ovarian 112% | HS 578T breast 110%

CCOc1ccc(C(=O)Nc2ncc(Cc3ccc(F)cc3)s2)cc1
inactive: SR leukemia 19.6% | RPMI-8226 leukemia 25.5% | OVCAR-8 ovarian 22.1% | OVCAR-5 ovarian 34.1% | OVCAR-4 ovarian 54.1% | SK-OV-3 ovarian 36.2% | IGROV1 ovarian 40% | NCI/ADR-RES ovarian 18.2%
active: HS 578T breast 1.23%

CCNC(=O)N1CCc2cc(OC)c(OCCc3ccc(OC)c(N)c3)cc2C1c1ccc(C)cc1C (stereo not drawn)
inactive: SR leukemia 15.3% | RPMI-8226 leukemia 20.1% | OVCAR-8 ovarian 24.4% | OVCAR-5 ovarian 33.5% | OVCAR-4 ovarian 57.6% | SK-OV-3 ovarian 52.8% | IGROV1 ovarian 21.4% | HS 578T breast 11.7% | NCI/ADR-RES ovarian 17.9%

CCNC(=O)N1CCc2cc(OC)c(OCCc3ccc(OC)cc3)cc2C1c1ccc(Cl)cc1C (stereo not drawn)
inactive: RPMI-8226 leukemia 20% | OVCAR-8 ovarian 27.3% | OVCAR-5 ovarian 32.9% | OVCAR-4 ovarian 51.7% | SK-OV-3 ovarian 54.9% | IGROV1 ovarian 23.4%
active: SR leukemia 6.29% | HS 578T breast 1.75%

CC(=O)O[C@@H]1C(=O)N(c2cnccn2)[C@H]1c1ccccc1[N+](=O)[O-]
inactive: SR leukemia 11.5% | RPMI-8226 leukemia 13.3% | OVCAR-5 ovarian 26.8% | OVCAR-4 ovarian 66.6% | SK-OV-3 ovarian 32.6% | IGROV1 ovarian 13.6% | HS 578T breast 13.8% | NCI/ADR-RES ovarian 26.7%
active: OVCAR-8 ovarian -20.5%

CC/C(=C/c1cc(OC)ccc1O)c1ccc2cc(OC)ccc2[o+]1
inactive: SR leukemia 18.3% | RPMI-8226 leukemia 79.4% | OVCAR-8 ovarian 87.1% | OVCAR-5 ovarian 82.8% | OVCAR-4 ovarian 89.8% | SK-OV-3 ovarian 60.2% | IGROV1 ovarian 55.1% | HS 578T breast 63.4%

CCNC(=O)N1CCc2cc(OC)c(OCCc3ccc(OC)cc3)cc2C1c1ccc(OC)cc1C (stereo not drawn)
inactive: RPMI-8226 leukemia 13.6% | OVCAR-8 ovarian 27.6% | OVCAR-5 ovarian 35.9% | OVCAR-4 ovarian 50.3% | SK-OV-3 ovarian 45.9% | IGROV1 ovarian 27.8% | NCI/ADR-RES ovarian 12.3%
active: SR leukemia 4.44% | HS 578T breast 1.32%

CCc1cccc2c3c(sc12)C(c1ccc(OC)cc1)C(C#N)=C(/N=C/c1ccc(Cl)cc1)O3 (stereo not drawn)
inactive: RPMI-8226 leukemia 10.9% | OVCAR-8 ovarian 21.8% | OVCAR-5 ovarian 45.7% | OVCAR-4 ovarian 73.9% | SK-OV-3 ovarian 40.4% | IGROV1 ovarian 42.6%
active: SR leukemia 1.27% | HS 578T breast -7.21% | NCI/ADR-RES ovarian 0.0091%

Cc1ccc(C2=NN(C)C(=O)C3(CCCC3)C2)cc1
inactive: SR leukemia 113% | RPMI-8226 leukemia 111% | OVCAR-8 ovarian 102% | OVCAR-5 ovarian 102% | OVCAR-4 ovarian 106% | SK-OV-3 ovarian 110% | IGROV1 ovarian 110% | HS 578T breast 109% | NCI/ADR-RES ovarian 102%

From PubChem BioAssay (NCI)
